The source of these data is PubChem BioAssay AID2158 (National Center for Advancing Translational Sciences (NCATS), 2009).

Records with an inconclusive call do not appear. A number with no mark means an inactive call. Active and inactive are the calls of the source. Calls come from the whole dose curve; as a rule, active = well fitted inhibition curve with a large enough effect; inconclusive = small, poorly fitted or top-dose-only effect; inactive = no such curve, though single readings can be large or run the other way.
Potency is the fitted concentration of half-maximal effect.

Cruzipain (Trypanosoma cruzi), sequence (P25779 123-467 limits assumed): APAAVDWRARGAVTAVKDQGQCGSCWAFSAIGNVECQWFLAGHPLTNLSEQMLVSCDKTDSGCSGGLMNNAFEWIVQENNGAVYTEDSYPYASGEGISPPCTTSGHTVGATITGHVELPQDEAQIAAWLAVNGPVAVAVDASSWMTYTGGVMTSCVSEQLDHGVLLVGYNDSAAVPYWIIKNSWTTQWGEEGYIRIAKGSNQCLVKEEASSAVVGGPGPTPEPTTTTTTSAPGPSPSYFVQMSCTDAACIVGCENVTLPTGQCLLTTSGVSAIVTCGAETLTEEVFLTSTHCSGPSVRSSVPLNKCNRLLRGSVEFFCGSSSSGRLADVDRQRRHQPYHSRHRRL

For the experiment, the target named is Cruzipain (Trypanosoma cruzi) (UniProt P25779). The experiment in a line: Confirmation qHTS Assay for Inhibitors of Cruzain.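 For activity change, negative = inhibition: plate controls were uninhibited enzyme control for no effect and buffer wells lacking enzyme for full effect.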 Note: nearly all actives have a fitted effect of over 40% in size. Particulars: purified cruzain, Z-FR-AMC fluorescence, 0.01% Triton. The protocol:
Cruzain is a cysteine protease from the tropical parasite Trypanosoma cruzi. This assay protocol is a follow-up and confirmation of related AID 1478 (qHTS Assay for Promiscuous and Specific Inhibitors of Cruzain -- with detergent). Cruzain was assayed by the use of fluorogenic coumarin-based substrate Z-FR-AMC: proteolytic cleavage releases AMC, whose fluorescence is measured at 360 nm excitation and 450 nm emission. Purified cruzain was supplied by the labs of Prof. James McKerrow and Brian Shoichet, UC San Francisco. This assay had 0.01% Triton X-100 concentration. See following references for additional details: Jadhav A, et al. J Med Chem. 2010 Jan 14;53(1):37-51. Mott BT, et al. J Med Chem. 2010 Jan 14;53(1):52-60. Assay Provider: Shoichet, Brian; University of California, San Fancisco Screening Center PI: Austin, C.P. Screening Center: NIH Chemical Genomics Center [NCGC]
Buffer: 100 mM Sodium Acetate, pH 5.5, 5 mM DTT, Triton X-100 concentration: 0.01%. Reagents/Controls: Buffer in columns 3 and 4 as negative control (no enzyme). Substrate solution: 2 uM final concentration of Z-FR-AMC (catalog number I-1160, Bachem) dispensed throughout the plate. Enzyme: 1.5 nM Cruzain final concentration in columns 1, 2, 5-48. Column 1 is neutral (100% activity). Column 2 contained titration of covalent inhibitor K11777, starting concentration 1 mM, then 1:2 dilution in duplicate). Assay Steps: Three uL of enzyme or buffer were dispensed to 1536-well Greiner black solid bottom plates. Compounds and controls (23 nL) were transferred via Kalypsys PinTool. The plates were incubated for 15 min at room temperature, and then 1 uL of substrate solution was added to start the reaction. The plates were immediately transferred to and read 4 times every 30 seconds for 2 min on ViewLux High-throughput CCD imager (Perkin-Elmer) using 360 nm excitation and 450 nm emission fluorescence protocol. The fluorescence intensity difference between the third and the first time points (time lapse of 60 seconds) was used to compute reaction progress.
(In general: Quantitative high-throughput screening tests each substance at several concentrations.)
In the case of `Cc1nc2c(=O)n(C)c(=O)nc-2n(C)n1`, the Potency is 2000 nM (active).
`CCc1ccccc1NC(=O)CSc1nnc([C@@H](N)Cc2c[nH]c3ccccc23)o1`: the activity change, negative = inhibition was -73.4%.
Same read-out and setting: then `O=C(Nc1nc(-c2ccccc2)c(-c2ccccc2)s1)c1ccc(S(=O)(=O)N(CCCl)CCCl)cc1`, with -8.01%.
Turning to `CC(C)OC(=O)c1c(N)n(Cc2ccco2)c2nc3ccccc3nc12`, the activity change, negative = inhibition was -8.08%.
Turning to `Cc1ccc(S(=O)(=O)N[C@@H](CCCCN)C(=O)CCl)cc1`, the Potency is 282 nM (active).
Still for that read-out and setting: under `Cc1ccc(-c2nc3c(=O)n(C)c(=O)nc-3n(C)n2)cc1` stands 1410 nM (active); under `Cn1ncnc2c(=O)n(C)c(=O)nc1-2`, 2240 nM (active).
In the case of `N#CC(C#N)=NNc1cccc(Cl)c1`, the Potency is 15800 nM (active).
Still for that read-out and setting: then `NC(=O)CSc1nnc([C@@H](N)Cc2c[nH]c3ccccc23)o1`, with 15800 nM (active); and `Cn1nc(-c2ccccc2)nc2c(=O)n(C)c(=O)nc1-2`, with 1410 nM (active).
On the same count and under the same terms, then `CCn1nc(-c2ccccc2)nc2c(=O)n(C)c(=O)nc1-2`, with 3980 nM (active).
